For 20 compounds, growth inhibition results are on record in PubChem BioAssay (NCI).

Assay [1] is described as follows: NCI Yeast Anticancer Drug Screen. Data for the rad50 strain (AID 155).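 Further: 0% = growth of vehicle-only cultures of the same strain.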 The note with it: S. cerevisiae rad50 strain growth inhibition; at 50.0 µM; active compounds read high. Summed up: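 Yeast carrying a defined DNA repair defect were exposed to test compounds, and growth was compared with vehicle-treated controls to give percent inhibition.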
The nature of assay [2]: NCI Yeast Anticancer Drug Screen. Data for the mec2-1 strain (AID 157). To be noted: S. cerevisiae mec2-1 strain, at 50.0 µM, active compounds read high. Summed up: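 Mutant yeast (mec2-1) grown with compound; growth inhibition relative to vehicle control reported.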
Assay [3] is described as follows: NCI Yeast Anticancer Drug Screen. Data for the sgs1 mgt1 strain (AID 161).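 Further: 0% = growth of cultures given vehicle only.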 To be noted: S. cerevisiae sgs1 mgt1 strain, at 50.0 µM, active compounds read high. Summed up:
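This yeast growth screen uses a strain with defined DNA-repair lesions; compound-treated growth is compared with vehicle-treated growth.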

A short description of assay [4]: NCI Yeast Anticancer Drug Screen. Data for the cln2 rad14 strain (AID 165).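 Further: 0% = growth equal to vehicle treated cultures.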 The note with it: S. cerevisiae cln2 rad14 strain, at 50.0 µM, active compounds read high. Summed up: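 Readout is yeast growth inhibition versus vehicle-treated controls, using a strain with cln2 and rad14 alterations exposed to compound.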
Assay [5] is described as follows: NCI Yeast Anticancer Drug Screen. Data for the bub3 strain (AID 167). The note with it: S. cerevisiae bub3 mutant strain, at 50.0 µM, active compounds read high. Summed up:
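Compounds were applied to a genetically altered yeast strain carrying a cell-cycle control defect. Growth inhibition was scored against vehicle-treated controls.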

A short description of assay [6]: NCI Yeast Anticancer Drug Screen. Data for the mlh1 rad18 strain (AID 175). To be noted: S. cerevisiae mlh1 rad18 strain growth inhibition; at 50.0 µM; active compounds read high. Summed up:
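Genetically defined yeast (DNA repair-deficient) exposed to compounds; growth inhibition determined relative to vehicle.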

The panel holds about 79,000 compounds, 15% with a hit somewhere; the sample as a whole holds those more often. A number with no mark means an inactive call. Active and inactive are the calls of the source. No stated cut-off is given here; in the data, active means growth inhibition above about 70%; inactive means the rest.

As to `CCCC[S][Sn-]([CH2]CCC)([CH2]CCC)[CH2]CCC`, the growth inhibition in assay [1] was 98.7% (active); in assay [2] it was 98.7% (active); in assay [3], 99.2% (active); in assay [4], 98.5% (active); in assay [5] it was 99% (active); in assay [6] it was 99% (active).
`Cc1ccc(N=C2OP(=O)(Nc3ccc(C)cc3)Oc3ccccc32)cc1` (stereo not given): the growth inhibition in assay [1] is -11.3%; in assay [2], -44.8%; in assay [3] it was -23.6%; in assay [4], 0.3%; in assay [5], -6%; in assay [6], -19.9%.
Turning to `[CH3][Hg][O]C(C)=O`, the growth inhibition in assay [1] was 99.5% (active); in assay [2], 99.9% (active); in assay [3] it was 99.7% (active); in assay [4], 99.5% (active); in assay [5] it was 99.7% (active); in assay [6], 99.7% (active).
`CC(C)OP(=O)(OC(C)C)C(N(C)C)P(=O)(OC(C)C)OC(C)C.[Cl][Sn]([Cl])([Cl])[c]1ccccc1`: the growth inhibition in assay [1] is -10.9%; in assay [2], -10.2%; in assay [3] it was 2.1%; in assay [4] it was 28.8%; in assay [5] it was 7.85%; in assay [6], 1.5%.
For `CN(C)NP(=O)(NN(C)C)c1ccccc1`, the growth inhibition was -49.9% in assay [1]; -18.1% in assay [2]; -22.4% in assay [3]; -67.8% in assay [4]; -1.6% in assay [5]; -14.4% in assay [6].
On to `CN1CCC(O)(c2ccccc2)C(C(O)c2ccccc2)C1` (stereo not given), for which the growth inhibition in assay [1] is 5.2%; in assay [2], -21.7%; in assay [3], 17.9%; in assay [4] it was -8.55%; in assay [5], -23.9%; in assay [6], -20.6%.
As for `O=CC1(c2ccccc2)CCN(Cc2ccccc2)CC1`, the growth inhibition in assay [1] was 38.8%; in assay [2] it was -16.1%; in assay [3], 45.1%; in assay [4], 41.3%; in assay [5] it was 38.1%; in assay [6], 17.4%.
Consider `CC1(C)CN=C(NN=C(/C=C/c2ccc(C(F)(F)F)cc2)/C=C/c2ccc(C(F)(F)F)cc2)NC1`, for which the growth inhibition is 21.6% in assay [1]; 10.4% in assay [2]; 15.3% in assay [3]; 20.2% in assay [4]; 32.2% in assay [5]; 46.8% in assay [6].
For the compound `COc1ccc(-n2c(C)nc3ccccc3c2=O)cc1CN(CCCl)CCCl`, the growth inhibition in assay [1] was 4.45%; in assay [2], -3.55%; in assay [3], -8.15%; in assay [4], -22.1%; in assay [5] it was 2.6%; in assay [6], 2.3%.
Take `O=P(OCCCCCl)(OCCCCCl)C(Cl)Cl`: the growth inhibition in assay [1] is -6.4%; in assay [2], -11.6%; in assay [3], 0.65%; in assay [4], 5.8%; in assay [5], 4.5%; in assay [6], 6.5%.
`CC1(C[N+](C)(C)C)COC(C)(C)O1` (stereo not given): the growth inhibition is -3.95% in assay [1]; 11.6% in assay [2]; 5.25% in assay [3]; -2.85% in assay [4]; 5.3% in assay [5]; 3.95% in assay [6].
`COc1cc2c(cc1OC)-c1c3c(cc4c1[C@@H](C2)N(C)CC4)OCO3`: the growth inhibition was -23.8% in assay [1]; -12.8% in assay [2]; -12.8% in assay [3]; -1.9% in assay [4]; -21.7% in assay [5]; -17.6% in assay [6].
Take `Nc1ccn(C2OC(COP(=O)(O)Oc3ccccc3)C(O)C2O)c(=O)n1` (stereo not given): the growth inhibition in assay [1] was 11.1%; in assay [2], -11.8%; in assay [3] it was 17.8%; in assay [4], 4%; in assay [5] it was 5.2%; in assay [6] it was 11.3%.
With `S=C(SP(SC(=S)N1CCCCC1)SC(=S)N1CCCCC1)N1CCCCC1`, the growth inhibition was 28.9% in assay [1]; -31.9% in assay [2]; 47.5% in assay [3]; -10.2% in assay [4]; -2.2% in assay [5]; 39.7% in assay [6].
In the case of `OCCSCSCCO`, the growth inhibition in assay [1] was -5.8%; in assay [2] it was -8.8%; in assay [3] it was 5.8%; in assay [4], 10.2%; in assay [5], -2.8%; in assay [6], 0.8%.
`COc1cc(N=Nc2ccc([N+](=O)[O-])cc2)c([OH+]C)cc1[N+]#N.COc1cc(N=Nc2ccc([N+](=O)[O-])cc2)c([OH+]C)cc1[N+]#N.[Cl][Zn][Cl]`: the growth inhibition in assay [1] was 7%; in assay [2], -1.05%; in assay [3], -2.1%; in assay [4], -3.15%; in assay [5], 17.9%; in assay [6], 12.6%.
On to `c1cc[c]([Ge]([c]2ccccc2)[c]2ccccc2)cc1`, for which the growth inhibition in assay [1] is 23.1%; in assay [2] it was -3.8%; in assay [3] it was 3.05%; in assay [4] it was 20.3%; in assay [5], -5.15%; in assay [6] it was 14.4%.
As for `Cc1ccccc1-n1c(/C=C\c2ccccn2)nc2ccccc2c1=O`, the growth inhibition is 36.7% in assay [1]; 8.65% in assay [2]; 33.4% in assay [3]; 35.6% in assay [4]; 53.6% in assay [5]; 23.6% in assay [6].
Take `CCC1C(=O)OCC1Cc1cncn1C` (stereo not given): the growth inhibition in assay [1] was -11.3%; in assay [2], -8.4%; in assay [3], -17.9%; in assay [4], 0.55%; in assay [5], -9.95%; in assay [6], -17.9%.
In the case of `N.N.N.N.N.NC(=O)c1nn[n-]n1.[Cl-].[Co+3]`, the growth inhibition in assay [1] was -27.2%; in assay [2] it was -3%; in assay [3], -9.45%; in assay [4] it was 0%; in assay [5], -27.3%; in assay [6] it was -17.1%.
